# From PubChem BioAssay
# ALDH1A1 block: blocks purified human ALDH1A1 activity. Purified ALDH1A1, NADH fluorescence, propionaldehyde substrate. Potency, µM (doses to about 75.3 µM), hits mostly inhibitors. AID 1030. hit rate 7.3% among 220,000. P00352
# Target sequence (P00352 whole entry, looked up): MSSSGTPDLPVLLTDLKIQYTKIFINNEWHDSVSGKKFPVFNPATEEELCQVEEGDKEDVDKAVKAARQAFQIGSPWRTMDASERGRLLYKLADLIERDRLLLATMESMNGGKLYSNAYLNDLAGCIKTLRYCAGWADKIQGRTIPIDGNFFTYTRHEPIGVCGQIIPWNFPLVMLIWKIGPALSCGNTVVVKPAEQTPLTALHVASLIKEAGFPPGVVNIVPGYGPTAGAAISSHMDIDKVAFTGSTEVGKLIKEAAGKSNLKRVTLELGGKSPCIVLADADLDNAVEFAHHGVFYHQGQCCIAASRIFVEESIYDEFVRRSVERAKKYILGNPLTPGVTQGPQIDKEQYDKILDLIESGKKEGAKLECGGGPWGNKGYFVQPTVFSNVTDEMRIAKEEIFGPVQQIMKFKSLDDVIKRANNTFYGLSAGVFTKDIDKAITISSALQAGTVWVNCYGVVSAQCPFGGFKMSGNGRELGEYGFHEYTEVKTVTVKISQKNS
# HPGD block: inhibitors of human 15-hydroxyprostaglandin dehydrogenase (HPGD). purified HPGD, NADH fluorescence kinetic, PGE2 substrate. Potency, µM, usual class: inhibitors. hit rate 4.3% among 150,000. AID 894
#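 NADH formation kinetics: reaction with 30 uM PGE2 and 1 mM NAD+ (final), 20 nM enzyme, Tris-HCl pH 8 with Tween 20, after 15 min compound preincubation at room temperature. Fluorescence change, last versus first of five reads.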
# PNC inhibitor: inhibitors of perinucleolar compartment assembly; PC3M PTB-GFP, PNC prevalence imaging, 16 h; hits give low values; hit rate 3.1% among 140,000; activity change (PNC), negative = inhibition, % at 10 µM;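 active = readout at or below -70, meaning at least 70% loss of cells showing the perinucleolar compartment, a nuclear body marking cancer cells; inconclusive = readout between -30 and a set limit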
#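 PC3M cells stably expressing PTB-GFP, 750–1000 cells/well, treated 16 h at 37 °C with compound (23 nl of library stock), in duplicate. After paraformaldehyde fixation and Hoechst stain, imaged at 20x; PNC prevalence scored by image analysis.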
# A number is an active result; n = inactive; u = inconclusive; x = no result given; [ ] = dose if it differs, or a comment. Shown are actives, neighbours in structure and some others; about 11% of the full set was active somewhere. Unless noted, calls follow the shape of the dose curve; as a rule, active = well fitted inhibition curve with a large enough effect (not every such curve was filed as active); inconclusive = small, poorly fitted or top-dose-only effect, or another doubt; inactive = no such curve, though single readings can be large or run the other way.
SMILES,ALDH1A1 block,HPGD block,PNC inhibitor
CCOC(=O)N1CCN(c2ccc(C(C)=O)cc2F)CC1,n,n,n
Cc1ccccc1-n1c(C)n[nH]c1=S,n,n,n
Cc1ccccc1-c1n[nH]c(=S)o1,u,n,n
O=C(OCCO)c1ccccc1O,n,n,x
O=C(CN1C(=O)S/C(=C\C=C\c2ccccc2)C1=O)Nc1ccc(C(=O)O)cc1,13µM,x,x
COc1cc(CN(C)CC(=O)c2[nH]c(C)c(C(C)=O)c2C)ccc1OC(F)F,3.55µM,n,n
CN(C)CCNC(=O)c1cc(Br)ccc1Cl,n,n,n
COc1cc(CNc2ccc3[nH]c(=O)[nH]c3c2)cc(Br)c1OCC(=O)NC(C)(C)C,0.32µM,u,n
COc1ccc(-c2cnc(NCc3cc4c(cc3[N+](=O)[O-])OCO4)n2C)cc1,u,n,n
Cc1ccc(NC(=S)/C(=C(\[O-])c2ccc(Cl)s2)[n+]2cccc(CO)c2)cc1C,14.1µM,x,x
CCOc1ccc(-c2nnc3sc(COc4ccccc4)nn23)cc1,n,n,n
O=C(Nc1ccc2c(c1)C(=O)N(CC1CCCO1)C2=O)c1cccc(Br)c1 (configuration not stated),u,u,n
c1ccc(Cc2nn3c(COc4ccccc4)nnc3s2)cc1,5.01µM,10µM,u
CCCC(C1=C(O)CC(C)(C)CC1=O)C1C(=O)CC(C)(C)CC1=O (configuration not stated),22µM,n,n
O=C1c2ccccc2C(=O)N1CCSc1ncn[nH]1,n,n,n
O=C(COC(=O)Cc1ccc(S(=O)(=O)N2CCOCC2)s1)Nc1ccc2c(c1)OCO2,20µM,n,n
CCN(c1ccc(NC(=O)COC(=O)/C=C/c2cccs2)cc1)C(C)C,0.13µM,x,x
CCOC(=O)c1c(C)oc2c1c1c(c3ccccc32)OCN(Cc2ccccn2)C1,u,n,n
CCC1=C/C(=C/N(C)c2ccccc2)C(=O)S1,25.1µM,22.4µM,n
COc1ccc(C(=O)CC(=O)c2ccc(C(C)(C)C)cc2)cc1,u,n,x
CC(=O)Nc1ccc(CN2CCN(CCc3ccccc3)C(CCO)C2)cc1 (configuration not stated),n,x,x
COc1ccccc1-n1cc(-c2ccc(Cl)cc2)[nH]c1=O,11µM,n,n
OCCC1CN(Cc2nc3ccccc3s2)CCN1C1CCCC1 (configuration not stated),n,x,x
c1cncc(CNCc2cccnc2)c1,n[13.5 µM],n,x
CCn1c2ccccc2c2nnc(SCC(=O)NCc3cccs3)nc21,n,n,n
SMILES,ALDH1A1 block,HPGD block,PNC inhibitor
Cc1ccc(OCCn2cccn2)c(C)c1,n,x,x
CCOC(=O)C1=C(C)N(C)C(=O)NC1c1ccc(C)s1 (configuration not stated),n,n,n
Clc1ccccc1CN1CCN(/N=C/C=C\c2ccco2)CC1,3.2µM,x,x
CCCn1c(SCC(=O)Nc2cc(S(=O)(=O)N3CCOCC3)ccc2OC)n[nH]c1=O,u,u,n
CC(C)[C@@H](CC(=O)N[C@@H]1CCCC[C@H]1C(=O)N[C@H](CC(=O)N[C@@H](CCC(=O)O)CC(=O)O)Cc1ccccc1)NC(=O)C[C@H](CO)NC(=O)[C@@H]1CNCC[C@H]1N,n,n,x
COc1cccc(/C=N/NC(=O)C(=O)NCc2cccnc2)c1OC,15.8µM,x,x
Cc1cccc(-n2c(SCC(=O)NCc3ccco3)nc3ccccc3c2=O)c1,n,n,n
N#CC1=C(N)OC2=C(C(=O)CCC2)C12CCN(C(=O)OCc1ccccc1)CC2,u,n,n
CCN(CC)S(=O)(=O)c1ccc(N2CCOCC2)c(NS(=O)(=O)c2ccc(C(C)C)cc2)c1,n,n,n
Cc1cc(C)n2c(-c3ccccc3Cl)nnc2n1,u,u,-109.0
CCCCCn1c(SCCc2ccccc2)nc2c1c(=O)[nH]c(=O)n2C,u,n,n
COc1ccc(C(=O)Cn2nnc(-c3ccccc3NC(=O)C3CCCCC3)n2)cc1,0.282µM,n,n
COc1ccc(Cl)cc1C(=O)CSc1nnnn1C1CCCCC1,5µM,n,u
COC(=O)[C@@H]1CCCN1C(=O)[C@@H](C)CO,n[13.5 µM],x,x
CCOc1ccccc1NC(=O)c1cc(SC)ccc1Cl,n,x,x
CC(C)(C)c1ccc(S(=O)(=O)Nc2cccc(C3OCCCO3)c2)cc1,25µM,n,n
NC(=O)c1cccnc1Oc1cccc(Cl)c1,n,n,u
COc1ccc2c(c1)N(S(=O)(=O)c1ccccc1)CCC2=O,n,n,n
O=C(Nc1c(S(=O)(=O)c2ccc(Cl)cc2)csc1Br)c1ccccc1Cl,n,x,x
O=C(CCl)Nc1ccc2c(c1)OCO2,1.6µM,x,x
C/C=C/c1ccc(OCCCn2cncn2)c(OC)c1,n,n,n
COc1ccc2c(c1)O[C@@H](c1ccc3c(c1)OCO3)[C@H](OC(=O)Nc1ccc(C)c(Br)c1)C2=O,n,n,x
COC(=O)c1c(NC(=O)C2CC2)sc2c1CCCC2,n,n,u
Cc1nc(CS(=O)(=O)c2ccccc2)cc(Sc2ccc(Cl)cc2Cl)n1,u,n,u
Cc1ccc(Cn2c(SCC(=O)N3CC(=O)Nc4ccccc43)nc3ccccc3c2=O)cc1,u,x,n
SMILES,ALDH1A1 block,HPGD block,PNC inhibitor
O=C(CSc1nnc(-c2cccnc2)o1)OC1CCCCC1,10µM,n,n
FC(F)(F)c1nc(-c2cccnc2)ncc1-c1nnnn1-c1ccccc1,n,n,n
Cc1ccc(S(=O)(=O)N2CCN(C(=O)C3Cc4ccccc4CN3C(=O)c3ccco3)CC2)cc1 (configuration not stated),8.9µM,n,n
O=S(=O)(NCC(c1cccnc1)N1CCOCC1)c1ccccc1 (configuration not stated),25µM,x,x
N#CCCN(C(=O)c1ccco1)c1ccccc1,n,x,n
CC(C)S(=O)(=O)N1CCN(c2ccnc3cc(Cl)ccc23)CC1,14µM,x,x
CC(C)(C)C(=O)Cn1ncc(N2CCCC2)c(Br)c1=O,n,n,n
CCN(CC)c1ccc(NC(=O)c2nc3nc(C)cc(C(F)F)n3n2)cc1,11µM,22µM,n
COc1ccccc1CNC(=O)CSc1ccsc1[N+](=O)[O-],n,x,x
CCN1C(=O)C(CC(=O)Nc2ccc(OC)cc2)N(CCc2ccccc2)C1=S (configuration not stated),2µM,x,x
N#Cc1c(-c2ccc(Br)cc2)cc(-c2cccnc2)nc1N,n,n,n
O=C(O)C1=CC(O)[C@@H](O)C(O)C1 (some centres not stated),n,n,x
CCC(C)[C@H](NC(=O)Nc1cccc(OC)c1)C(=O)OC (some centres not stated),n,n,n
CC1CC(C)CN(S(=O)(=O)N2CCC(C(=O)NCCC3=CCCCC3)CC2)C1 (configuration not stated),n,x,x
Cc1csc(Sc2nc3c(c(=O)[nH]c(=O)n3C)n2Cc2ccccc2Cl)n1,u,x,n
O=S(=O)(Nc1ccccc1N1CCCCC1)c1ccc(F)cc1F,n,x,x
CC1CCN(c2ccc(C(=O)O)cc2NS(=O)(=O)c2ccc(Br)cc2)CC1,u,n,u
CCn1c(=O)c(-c2ccccc2)c(O)c2ccccc21,n,n,n
CCCCCCC(=O)N1CCC(c2nc3c(nnn3Cc3ccccc3Cl)c(=O)[nH]2)CC1,u,20µM,u
CN[C@H]1[C@@H](O)[C@@H](NC)[C@@H]2O[C@@]3(O)C(=O)C[C@@H](C)O[C@H]3O[C@H]2[C@H]1O,n,n,x
COc1ccc(OC)c(-n2c(=S)[nH]c3cc(C(=O)N4CCN(c5ccccc5)CC4)ccc3c2=O)c1,n,x,x
